U2OS ROS induce: ROS inducers in U2OS cancer cells, primary screen, cell-based, H2DCF-DA fluorescence | U2OS ROS induction | ROS induction (% of piperlongumine), % at 10 µM | 2% of 46,000 active; in the data active = ROS induction above about 79%, passing the limit was not always enough;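 also: 0% = DMSO vehicle median and 100% = reference compound median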
PD-1 reverse act: activators reversing PD-1 mediated T-cell inhibition, primary screen, luminescence, primary human CD4 T cells, PD-L1 beads. CellTiter-Glo 96 h. activation, % (test concentration not listed). 29,000 tested, under 10 active; call rule not given here;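 also: 0% = median vehicle wells and 100% = positive control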
YB-1 expr inh: inhibitors of YB-1 gene expression, primary screen, cell-based, fluorescence; U2OS, qRT-PCR YB-1 vs CDIP delta delta Cp, 16 h; hits give high values; zero = DMSO, each unit about twofold; delta delta Cp (YB-1 minus CDIP) (concentration not given with the values); 0.37% of 30,000 active; AID 434959, 2010;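 active = delta delta Cp rounded down to an integer at or above 3, about 3 SD of DMSO wells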;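 also: higher means less YB-1 transcript or more CDIP transcript relative to DMSO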
Starred values were filed as active, the others as inactive; ? = inconclusive; · = not tested or not shown. A selection: hits, their analogues and other compounds. The true share with any hit is near 2.1%.

SMILES	U2OS ROS induce	PD-1 reverse act	YB-1 expr inh
COc1ccc(CCNC(=O)CCn2c(SCC#N)nc3ccccc3c2=O)cc1OC	24.0	·	·
COc1ccc(NC(=O)Nc2ccc3c(c2)C(=O)N([C@H](C)CO)C[C@H](C)[C@H](CN(C)C(=O)Nc2ccc(OC)cc2)OCCCC[C@@H](C)O3)cc1	0.3	·	0.17
C=CCN1C(=O)NC(=O)/C(=C\c2cn(Cc3ccccc3)c3ccccc23)C1=O	155.1*	·	·
O=C(c1ccccc1)N1CN(C(=O)c2ccccc2)CN(C(=O)c2ccccc2)C1	-6.1	·	·
COCCOC(=O)N1C(=O)[C@@]2(c3cc(C#CC4=CCCCC4)ccc31)[C@H](c1ccccc1OCCO)N1[C@H](c3ccccc3)[C@H](c3ccccc3)OC(=O)[C@H]1[C@@H]2C(N)=O	84.2*	·	-0.0602
COc1cc(O)cc2c1C(=O)OC(C)C2 (centres undefined)	17.0	2.0	-0.433
Cc1cccc(CN(C)C[C@@H]2Oc3ncc(-c4cccc(C(F)(F)F)c4)cc3C(=O)N([C@H](C)CO)C[C@@H]2C)c1	103.6*	·	-0.29
COC(=O)c1[nH]nc2c1C(=O)N(c1ccc(F)cc1)C2=O	260.1*	·	·
CCOC(=O)c1c(NC(=O)CSc2nc(C)cc(C(F)(F)F)n2)sc2c1CCCC2	-3.4	2.1	·
COc1ccc(-c2cc(C)nc(SCC(=O)c3cccc([N+](=O)[O-])c3)n2)cc1	92.2*	-2.2	·
O=c1n(CCCN2CCN(c3cccc(Cl)c3)CC2)nc2ccccn12	-0.9	·	-0.518
CCN(CC(=O)Nc1ccc(C(N)=O)cc1)S(=O)(=O)c1ccc(F)cc1	5.4	2.6	·
CCOC(=O)c1sc2nc(SCC(=O)C(C)(C)C)n(N)c(=O)c2c1C	-3.7	·	·
C[C@H](CO)N1C[C@H](C)[C@H](CN(C)C(=O)Nc2ccc3c(c2)OCO3)Oc2ccc(NS(=O)(=O)c3ccccc3)cc2CC1=O	-4.1	3.0	-0.228
Nc1nc(N2CCOCC2)ncc1S(=O)(=O)c1ccc(Cl)cc1	-0.8	0.2	-0.0244
COC(=O)CNC(c1ccccc1)c1cc(Br)ccc1N=Cc1ccccc1O (centres undefined)	1.8	-0.8	-0.393
O=C(c1ccccc1)N1Cc2ccccc2[C@H]2OC(c3ccc(OCCCO)cc3)=N[C@@]2(CCS(=O)(=O)c2ccccc2)C1=O	99.9*	·	-0.556
Cc1ccc(S(=O)(=O)N(C)C[C@@H]2Oc3ccc(NS(=O)(=O)c4cccs4)cc3CC(=O)N([C@H](C)CO)C[C@H]2C)cc1	94.7*	·	0.0541
Cc1ccc(S(=O)(=O)N(C)C[C@H]2Oc3ccc(NS(=O)(=O)c4cccs4)cc3CC(=O)N([C@@H](C)CO)C[C@H]2C)cc1	-1.4	-0.8	0.06
O=C(CCc1ccccc1)NCCN1CCN(C(=O)CCc2ccccc2)CC1	-3.6	·	·
C[C@H](CO)N1C[C@H](C)[C@H](CN(C)C(=O)Nc2ccc(F)cc2)Oc2ncc(C#Cc3ccc(F)cc3)cc2C1=O	?	·	-0.373
O=C1N(CCS(=O)(=O)c2ccccc2)Cc2ccccc2[C@H]2OC(c3ccc(OCCCO)cc3)=N[C@@]12Cc1ccccc1	117.3*	·	-0.428
COc1ccc(CN(C)C[C@@H]2OCCCC[C@@H](C)Oc3ccc(NC(=O)Nc4ccc(F)cc4)cc3C(=O)N([C@H](C)CO)C[C@@H]2C)cc1	119.4*	·	0.35
CC1(C)CC[C@]2(C(=O)O[C@@H]3O[C@H](CO)[C@@H](O)[C@H](O)[C@H]3O)CC[C@]3(C)C(=CCC4[C@@]5(C)C[C@@H](O)[C@H](O)[C@@](C)(COC(=O)c6cc(O)c(O)c(O)c6)C5[C@H](O)C[C@]43C)[C@@H]2C1 (some centres undefined)	-2.8	-1.1	0.301
O=C(Nc1ccc2c(c1)OCCO2)C1CCCN(S(=O)(=O)c2ccc(F)cc2)C1 (centres undefined)	3.4	-1.5	·
SMILES	U2OS ROS induce	PD-1 reverse act	YB-1 expr inh
C[C@H]1CN([C@@H](C)CO)C(=O)Cc2cc(NC(=O)Nc3ccc4c(c3)OCO4)ccc2O[C@H]1CN(C)C(=O)Nc1ccc2c(c1)OCO2	-0.4	0.3	0.166
C[C@@H]1CN([C@H](C)CO)C(=O)c2cc(NS(C)(=O)=O)ccc2O[C@@H]1CN(C)S(=O)(=O)c1ccccc1	101.6*	1.1	-0.15
NNC(=O)c1csc(-c2cccs2)n1	-8.4	·	·
CCOC(=O)C1=C(C)Nc2ncnn2C1c1ccccc1[N+](=O)[O-] (centres undefined)	·	-1.8	·
Cc1ccc2c(c1)c1nc3ccccc3nc1n2CC(=O)OCc1ccccc1	-2.8	·	·
C[C@H]1CN([C@@H](C)CO)C(=O)c2cc(NC(=O)Nc3cccc4ccccc34)ccc2O[C@@H]1CN(C)Cc1ccc2c(c1)OCO2	120.1*	-2.2	0.343
Cc1cc(C)cc(-n2c(C)cc(/C=C3\SC(=O)NC3=O)c2C)c1	57.7	-0.5	-0.053
Cc1noc(C)c1NC(=O)N(C)C[C@H]1Oc2ccc(NS(=O)(=O)c3cccs3)cc2C(=O)N([C@H](C)CO)C[C@H]1C	3.0	0.4	0.199

Screens (PubChem BioAssay)
